TGFb SMAD3 inh – TGF-b pathway inhibition. actives 1.2% (n = 410,000). HepG2 CAGA-GFP TGF-b/SMAD3 reporter, GFP fluorescence, 18 h; TGF-beta stimulated, 500 pg/mL final. Potency, µM (doses to about 46.1 µM), actives largely listed as inhibitors. AID 588855; also: nearly all actives have a fitted effect of over 65% in size
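Smad-responsive CAGA-GFP expression was quantified in HEPG2 cells exposed to compounds and 500 pg/mL final TGF-beta for 18 h at 37 degrees C; unstimulated wells defined full inhibition.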
TDP1 cell noCPT – qHTS for Inhibitors of human tyrosyl-DNA phosphodiesterase 1 (TDP1): qHTS in cells in absence of CPT; actives 15% (n = 420,000); Potency, µM (titrated, usually from 46.2 µM), usual class: inhibitors; AID 686978, 2013; DT40 Tdp1-/- hTDP1 cells, no CPT, ATP luminescence, 48 h; also: nearly all actives have a fitted effect of over 55% in size
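Stably hTDP1-transfected Tdp1-null chicken DT40 cells were treated with library compounds minus camptothecin and grown for at least 48 hr at 37 °C, after which cellular ATP was quantified by luminescence.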
HepG2 viability – HepG2 cytotoxicity, counter-screen for TGF-b inhibitors | HepG2 CAGA-GFP viability, ATP luminescence, 18 h | Potency, µM (doses to about 46.1 µM), actives largely listed as cytotoxic | actives 0.76% (n = 410,000) | AID 588856
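HepG2 CAGA-GFP cells (1000/well, DMEM with 1% FBS) received compound, then TGF-beta at 500 pg/mL final, and were incubated 18 hours at 37 degrees C. Viability was read by CellTiter-Glo luminescence. Media-only wells were set as complete cell-killing and DMSO as no toxicity.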
IL1B secr inh – inhibitors of inflammasome signaling (IL-1 beta secretion); activity change, % at 57.5 µM; THP-1 LPS/ATP IL-1B secretion, AlphaLISA, 16 h; hits give low values; AID 743279; actives 4.7% (n = 360,000); in the data active = activity change below about -50%; inconclusive = mostly about -30% to -49%
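Secreted IL-1B measured by AlphaLISA bead assay after 16 h compound exposure of THP-1 cells; compounds (final up to 57.5 uM) added 1 h before LPS (250 ng/mL) and ATP (1.25 mM) stimulation; lower signal means less secretion.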
S-ASM inh – human S-ASM enzyme inhibition | P17405 | placental ASM, HMU-PC fluorogenic substrate, 60 min | Potency, µM (doses to about 57.5 µM), actives largely listed as inhibitors | actives 0.006% (n = 340,000)
Target sequence (P17405 47-631 limits assumed): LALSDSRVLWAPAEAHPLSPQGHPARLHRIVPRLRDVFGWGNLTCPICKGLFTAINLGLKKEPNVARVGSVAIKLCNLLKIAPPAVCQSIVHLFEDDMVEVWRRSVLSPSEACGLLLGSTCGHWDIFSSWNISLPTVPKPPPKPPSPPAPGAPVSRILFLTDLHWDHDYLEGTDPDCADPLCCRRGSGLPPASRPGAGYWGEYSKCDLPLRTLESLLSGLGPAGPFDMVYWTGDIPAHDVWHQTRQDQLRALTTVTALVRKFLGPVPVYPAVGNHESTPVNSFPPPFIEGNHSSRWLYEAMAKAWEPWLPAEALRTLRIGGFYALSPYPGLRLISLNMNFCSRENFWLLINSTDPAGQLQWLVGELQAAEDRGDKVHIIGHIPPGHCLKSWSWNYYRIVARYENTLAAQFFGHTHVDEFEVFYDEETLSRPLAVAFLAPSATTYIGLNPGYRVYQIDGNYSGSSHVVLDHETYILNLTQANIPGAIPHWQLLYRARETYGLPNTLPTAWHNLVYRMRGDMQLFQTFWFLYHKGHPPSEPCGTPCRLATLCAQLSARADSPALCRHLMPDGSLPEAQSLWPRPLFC
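HMU-PC0 cleavage (9 uM final) by human placental ASM, 60 min at 37 °C following 10 min compound exposure at RT; stopped at pH 10, fluorescence Ex 386/Em 447 nm.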
TDP1 cell CPT – DT40-hTDP1 cell growth loss with CPT; AID 686979; actives 12% (n = 420,000); chicken DT40 Tdp1-/-;hTDP1 cells + 20 nM CPT, ATP luminescence, 48 h; Potency, µM (top dose mostly 46.2 µM), usual class: inhibitors; also: nearly all actives have a fitted effect of over 55% in size
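Cell growth measured by CellTiter-Glo luminescence after a minimum 48 h, 37 C compound exposure with 20 nM CPT in Tdp1-knockout DT40 cells stably expressing hTDP1, seeded 400/well; qHTS titration format.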
Numbers stand for hits; n = inactive; u = inconclusive; x = not tested or not shown. The list is not random: actives were taken first. Their share in the collection is about 19%. Unless noted, calls follow the shape of the dose curve; as a rule, active = well fitted curve in the direction sought with a large enough effect; inconclusive = small, poorly fitted or top-dose-only effect, or another doubt; inactive = no such curve, though single readings can be large; an effect the other way counts as inactive or inconclusive.

SMILES | TGFb SMAD3 inh | TDP1 cell noCPT | HepG2 viability | IL1B secr inh | S-ASM inh | TDP1 cell CPT
O=C(CNS(=O)(=O)c1ccccc1)Nc1ccc(C(F)(F)F)cc1 | n | 16µM | n | n | n | 16µM
Cn1c(=O)c2c(-c3ccccc3)n(-c3ccccc3F)cc2n(C)c1=O | u | 13µM | n | n | x | 15µM
Cc1cc(C)c(-c2csc(Cc3nc(-c4cc5ccccc5oc4=O)cs3)n2)cc1C | n | 15µM | n | n | n | 18µM
Brc1ccc(OCCOCCN2CCOCC2)cc1 | n | n | n | n | n | n
O=c1cc(-c2ccc(F)cc2)nc(SCc2nc(-c3cccc(C(F)(F)F)c3)no2)[nH]1 | n | n | n | x | x | n
CCCCCC1(C(=O)OCC)CC(CSC(=N)N)OC1=O (stereo unspecified) | 13µM | 16µM | n | n | n | 21µM
Cc1cccc(NC(=S)NCc2ccccc2)c1C | n | n | n | n | n | n
Cc1nc2ccccc2c2oc(C(=O)Nc3ccc(C(C)C)cc3)cc12 | n | 20.6µM | n | n | u | u
CCN(CC)S(=O)(=O)c1ccc2oc(C(=O)Nc3cc(C)ccc3OC)c(C)c2c1 | n | u | n | x | x | u
CCCCC(=O)N(C)c1c(CC)nc2c(OCc3cc(Cl)cc(Cl)c3)cccn12 | u | u | n | -62 | x | u
Cc1ccc2onc(CNC(=O)NCc3cccc(Cl)c3)c2c1 | n | u | n | x | x | n
CCc1cccc(NC(=O)c2c(C)oc3nc(C)nc(N4CCCC4)c23)c1 | n | n | n | x | x | n
CCOC(=O)N1CCN(C(=O)c2cn(C)c(=O)c3c2c2ccccc2n3C)CC1 | n | 25µM | n | n | n | u
O=C(c1ccc2c(c1)N(Cc1ccccc1F)C(=O)c1ccccc1S2(=O)=O)N1CCC(Cc2ccccc2)CC1 | n | 21µM | n | x | x | 16µM
Cc1cc(C)c(S(=O)(=O)NCCc2sc(-c3cccnc3)nc2C)c(C)c1 | n | x | n | x | x | x
COc1ccc(CCNC(=O)c2cc([C@@H](NC(=O)OC(C)(C)C)C(C)C)sc2N)cc1OC | x | 18µM | x | u | x | 16µM
COc1ccc(CCNc2oc(-c3ccccc3OC)nc2C#N)cc1OC | u | 18.4µM | n | n | n | u
c1ccc(CSC2=NNC(c3ccccn3)S2)cc1 (stereo unspecified) | u | 0.164µM | n | n | n | 0.0058µM
O=C(NCC1CCCO1)c1ccc(Br)s1 (stereo unspecified) | n | n | n | n | n | n
CCc1ccc(NC(=O)CCc2c(C)nn(-c3ccc(N4CCCC4)nn3)c2C)cc1 | n | u | n | x | x | u
CCC(=Nc1ccccc1OC)C1=C(O)CC(c2ccccc2)CC1=O (stereo unspecified) | n | 5.8µM | n | n | n | 6.5µM
CCOC(=O)c1c(C)[nH]c(C)c1C(=O)COC(=O)CSc1ccc(C)cc1 | n | u | n | n | n | u
Cc1nc2ccccn2c(=O)c1NC(=O)c1ccc(C(F)(F)F)cc1 | n | u | n | x | x | n
Cc1c(N2C(=O)/C(=C\c3ccccc3O)SC2=S)c(=O)n(-c2ccccc2)n1C | u | u | n | u | n | 7.3µM
CCOC(=O)N/N=C/C(Cl)=C/c1ccccc1 | n | u | n | -53 | n | n
SMILES | TGFb SMAD3 inh | TDP1 cell noCPT | HepG2 viability | IL1B secr inh | S-ASM inh | TDP1 cell CPT
COCCOC(=O)c1c(C)oc2ccc(NS(=O)(=O)c3ccc(C)cc3)cc12 | u | 26µM | n | n | n | u
Cc1ccc2c(c1)N(CC(=O)Nc1ccccc1C(F)(F)F)C(=O)c1cccnc1O2 | n | u | n | x | x | u
COc1cccc(C2=CC(c3cc(OC)ccc3OC)n3nnnc3N2)c1 (stereo unspecified) | u | 6.51µM | n | -76.6 | n | 7.31µM
Cc1cc(OCC(=O)NNC(=S)NC(=O)c2cccs2)ccc1Cl | n | u | n | n | n | u
CN(C)c1ccc(C=Cc2ccnc3ccccc23)cc1N | u | 10µM | n | n | x | 10µM
Cc1ccc(C(=O)OCC(=O)Nc2ccccc2)cc1S(=O)(=O)N1CCCCC1 | n | n | n | n | n | n
CCOc1ccccc1NC(=O)C1CCCN(S(=O)(=O)c2ccc(OC)c(C)c2)C1 (stereo unspecified) | u | 16.4µM | n | n | n | u
O=C(O)c1cccc(Nc2ccncc2[N+](=O)[O-])c1 | n | 18µM | n | n | n | u
CC(CCc1ccccc1)NC(=O)C1CCN(S(=O)(=O)c2cnc[nH]2)CC1 (stereo unspecified) | n | n | n | -55 | n | n
Cc1cccc(C(=O)NCCCNC(=O)c2ccc(C)nc2)c1 | n | n | n | n | n | n
Cn1cc(C(=O)c2ccc(Cl)cc2)cc1-c1nc2ccccc2n1C | n | 18µM | n | -72 | n | 13µM
OC[C@@H]1CN(Cc2ccncc2)C[C@H](n2cnc3c(NCc4ccco4)ncnc32)O1 | n | u | n | n | x | n
O=C(C(Cc1ccccc1)n1cccc1)N1CCc2ccccc21 (stereo unspecified) | u | u | n | n | n | u
COc1ccc(CN2CCNC(=O)C2CC(=O)NC2CC(C)(C)CC(C)(C)C2)cc1OC (stereo unspecified) | n | u | n | n | n | n
Brc1cccc(-c2nc3c4ccccc4ccn3c2Cc2ccccc2)c1 | u | u | n | n | x | 21µM
COc1ccc(-c2cc(=O)c3c(OC)c(OC)c(OC)c(OC)c3o2)cc1OC | n | 21µM | n | n | n | 21µM
Cc1ccc(C(=O)NNC(=O)c2ccc(NC(=O)C(C)(C)C)cc2)cc1 | n | n | n | n | n | n
COc1ccc(/C=C/C(=O)c2ccc(Cl)s2)cc1O | n | 18µM | n | n | n | u
CCN(CC)S(=O)(=O)c1ccc(N2CCOCC2)c(NC(=O)c2c3c(nc4ccccc24)CCC3)c1 | n | 15µM | n | n | n | 15µM
CCOC(=O)C1CCN(C(=O)COc2ccc(N(C)S(=O)(=O)c3ccc(C)cc3)cc2)CC1 | n | u | n | n | n | n
CCn1c(CSc2ncccn2)nnc1SCC(=O)N1CCCCC1 | n | n | n | n | n | n
Cc1ccc2nc(NC(=O)C3CCCN(S(=O)(=O)c4cccnc4)C3)sc2c1 (stereo unspecified) | n | 16.4µM | n | n | n | 23.1µM
COc1cccc(C(O)c2ncc(-c3ccccc3OC)[nH]2)c1 (stereo unspecified) | n | n | n | n | x | n
CCOc1ccc(CCNC(=O)c2cn(-c3ccc(OC)cc3)c(=O)c3ccccc23)cc1OCC | n | u | n | x | x | u
